The source of these data is PubChem BioAssay (NCATS).

Records with an inconclusive call do not appear. Calls of active or inactive are those of the source. Calls come from the whole dose curve; as a rule, active = well fitted curve in the direction sought with a large enough effect; inconclusive = small, poorly fitted or top-dose-only effect, or another doubt; inactive = no such curve, though single readings can be large; an effect the other way counts as inactive or inconclusive.

The target in assay [1] is Cytochrome P450 3A4 (Homo sapiens) (UniProt P08684). Nature of the assay: qHTS Assay for Activators of Cytochrome P450 3A4 (AID 885). Note: nearly all actives have a fitted effect of over 65% in size. The gist of the method: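 Luminescent readout of luciferin formed from 25 uM Luciferin-PPXE (KM level) by 20 nM CYP3A4 in 200 mM KPO4, with 60 min NADPH-driven reaction at room temperature after 10 min compound exposure. Ketoconazole (57 uM) defined 100% inhibition.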
For orientation: In qHTS, concentration-response curves come from the screen itself.

Assay [2] has as its target ATP-dependent 6-phosphofructokinase (Trypanosoma brucei brucei) (UniProt O15648). In words: qHTS Assay to Find Inhibitors of T. brucei phosphofructokinase: hit validation (AID 492961).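 Note: luminescence reports ADP formed as PFK phosphorylates fructose-6-phosphate with ATP.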 The gist of the method: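 Reaction: 0.1 M triethanolamine pH 8.0, 5 mM MgCl2, F6P 0.5 mM, ATP 0.1 mM, PFK 1.25 nM, 45 min RT. Read-out: ADP-Glo luminescence. Analysis: concentration-response fits, classed by r2 and efficacy.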

Assay [3] concerns the target Luciferin 4-monooxygenase (Photinus pyralis) (UniProt P08659). Nature of the assay: Biochemical firefly luciferase enzyme assay for NPC (AID 624030). Note: nearly all actives have a fitted effect of over 70% in size. Note: potency is the fitted concentration of half-maximal effect. In a few lines: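 Counter-screen for direct inhibition of the luciferase enzyme by approved-drug library compounds, run at 10 nM enzyme in 50 mM Tris acetate (final). Luminescence was read within 5 min of enzyme-buffer addition and normalized to PTC124 versus DMSO (0%).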

The test system of another assay is 3D7. In words: qHTS profiling for inhibitors of Plasmodium falciparum proliferation (AID 504749). Note: nearly all actives have a fitted effect of over 60% in size. Note: potency is the fitted concentration of half-maximal effect. As to conditions: P. falciparum in erythrocytes, SYBR Green DNA, 72 h; series mostly up to 28.7 µM. The gist of the method: (§1)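 Fluorescence of SYBR Green-bound parasite DNA, read at 485/535 nm, served as the growth measure. Infected erythrocytes were cultured with compound 72 h; artemisinin (0.29 uM) and DMSO wells defined the normalization range.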

A further assay has as its system ATS189. Described as above. As to conditions: P. falciparum in erythrocytes, SYBR Green DNA, 72 h; series mostly up to 28.7 µM. In a few lines: as §1
The subject of a further assay is CP185. Described as above. As to conditions: P. falciparum in erythrocytes, SYBR Green DNA, 72 h; series mostly up to 28.7 µM. In a few lines:
as §1

In the next assay the test system is CP192. Described as above. As to conditions: P. falciparum in erythrocytes, SYBR Green DNA, 72 h; series mostly up to 28.7 µM. The gist of the method:
as §1

The next assay deals with CP194. The assay is described as above. As to conditions: P. falciparum in erythrocytes, SYBR Green DNA, 72 h; series mostly up to 28.7 µM. In a few lines: as §1
The next assay relates to CP201. Described as above. As to conditions: P. falciparum in erythrocytes, SYBR Green DNA, 72 h; series mostly up to 28.7 µM. The gist of the method: as §1
The subject of another assay is CP238. The assay is described as above. The conditions noted are these: P. falciparum in erythrocytes, SYBR Green DNA, 72 h; series mostly up to 28.7 µM. In a few lines:
as §1

A further assay deals with CP247. Described as above. The conditions noted are these: P. falciparum in erythrocytes, SYBR Green DNA, 72 h; series mostly up to 28.7 µM. In a few lines: as §1
In another assay the test system is CP291. The description is as above. As to conditions: P. falciparum in erythrocytes, SYBR Green DNA, 72 h; series mostly up to 28.7 µM. In a few lines:
as §1

In the next assay the test system is CP335. Described as above. As to conditions: P. falciparum in erythrocytes, SYBR Green DNA, 72 h; series mostly up to 28.7 µM. The gist of the method:
as §1

For another assay, the system named is DFO2036. The description is as above. The conditions noted are these: P. falciparum in erythrocytes, SYBR Green DNA, 72 h; series mostly up to 28.7 µM. In a few lines: as §1
The next assay has as its system DIV30. The description is as above. The conditions noted are these: P. falciparum in erythrocytes, SYBR Green DNA, 72 h; series mostly up to 28.7 µM. In a few lines:
as §1

The next assay concerns Dd2. The description is as above. As to conditions: P. falciparum in erythrocytes, SYBR Green DNA, 72 h; series mostly up to 28.7 µM. The gist of the method:
as §1

Another assay concerns GB4. The assay is described as above. As to conditions: P. falciparum in erythrocytes, SYBR Green DNA, 72 h; series mostly up to 28.7 µM. The gist of the method: as §1
The test system of a further assay is HB3. The description is as above. The conditions noted are these: P. falciparum in erythrocytes, SYBR Green DNA, 72 h; series mostly up to 28.7 µM. The gist of the method: as §1
Another assay has as its system P94_40. The assay is described as above. The conditions noted are these: P. falciparum in erythrocytes, SYBR Green DNA, 72 h; series mostly up to 28.7 µM. In a few lines: as §1
Another assay relates to TAB113. Described as above. As to conditions: P. falciparum in erythrocytes, SYBR Green DNA, 72 h; series mostly up to 28.7 µM. In a few lines: as §1

Chain of ATP-dependent 6-phosphofructokinase (Trypanosoma brucei brucei) (O15648 whole entry, looked up): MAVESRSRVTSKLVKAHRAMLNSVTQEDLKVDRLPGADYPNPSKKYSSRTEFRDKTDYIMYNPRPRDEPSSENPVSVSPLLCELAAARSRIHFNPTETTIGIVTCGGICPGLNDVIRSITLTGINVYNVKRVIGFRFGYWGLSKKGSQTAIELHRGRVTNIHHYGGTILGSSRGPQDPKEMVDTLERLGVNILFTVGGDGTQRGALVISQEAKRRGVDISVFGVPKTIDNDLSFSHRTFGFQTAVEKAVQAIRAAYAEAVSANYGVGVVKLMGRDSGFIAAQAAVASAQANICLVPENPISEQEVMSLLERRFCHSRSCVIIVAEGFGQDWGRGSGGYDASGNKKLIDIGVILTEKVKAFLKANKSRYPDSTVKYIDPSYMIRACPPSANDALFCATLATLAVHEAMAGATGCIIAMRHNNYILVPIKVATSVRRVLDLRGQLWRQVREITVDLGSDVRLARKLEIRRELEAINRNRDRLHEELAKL
Chain of Luciferin 4-monooxygenase (Photinus pyralis) (P08659 whole entry, looked up): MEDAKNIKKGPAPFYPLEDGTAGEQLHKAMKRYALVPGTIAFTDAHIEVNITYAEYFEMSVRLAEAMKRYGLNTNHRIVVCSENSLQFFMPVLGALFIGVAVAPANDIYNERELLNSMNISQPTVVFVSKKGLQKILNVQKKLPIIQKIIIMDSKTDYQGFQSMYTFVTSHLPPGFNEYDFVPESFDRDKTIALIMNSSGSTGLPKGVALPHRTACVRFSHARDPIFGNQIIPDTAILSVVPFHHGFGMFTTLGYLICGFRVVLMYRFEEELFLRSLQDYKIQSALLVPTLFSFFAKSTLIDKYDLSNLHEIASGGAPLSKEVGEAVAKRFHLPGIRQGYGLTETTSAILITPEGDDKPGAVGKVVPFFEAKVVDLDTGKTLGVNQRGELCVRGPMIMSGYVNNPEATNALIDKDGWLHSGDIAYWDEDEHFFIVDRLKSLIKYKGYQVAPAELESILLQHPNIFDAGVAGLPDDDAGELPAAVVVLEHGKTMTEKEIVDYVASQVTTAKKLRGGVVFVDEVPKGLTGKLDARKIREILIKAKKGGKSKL
Chain of Cytochrome P450 3A4 (Homo sapiens) (P08684 whole entry, looked up): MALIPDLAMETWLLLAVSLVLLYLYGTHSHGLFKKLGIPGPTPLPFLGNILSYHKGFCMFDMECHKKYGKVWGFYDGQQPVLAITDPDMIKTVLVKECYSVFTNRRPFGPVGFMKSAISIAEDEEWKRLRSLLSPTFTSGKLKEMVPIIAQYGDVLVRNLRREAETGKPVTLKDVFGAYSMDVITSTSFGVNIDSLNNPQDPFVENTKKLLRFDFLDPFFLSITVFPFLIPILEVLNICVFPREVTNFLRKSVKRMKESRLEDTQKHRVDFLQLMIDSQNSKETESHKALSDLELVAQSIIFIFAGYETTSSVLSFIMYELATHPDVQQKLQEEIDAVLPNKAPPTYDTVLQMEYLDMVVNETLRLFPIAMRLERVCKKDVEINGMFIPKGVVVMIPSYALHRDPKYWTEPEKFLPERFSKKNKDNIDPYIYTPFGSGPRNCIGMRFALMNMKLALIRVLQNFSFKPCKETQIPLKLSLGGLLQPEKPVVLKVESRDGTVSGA

Take `C=C[C@@](C)(O)CC[C@@H]1[C@@]2(C)CCCC(C)(C)[C@@H]2CC[C@@]1(C)O`: the Potency entry in [1] is “inactive”.
`CN(CCOc1ccc(C[C@H](Nc2ccccc2C(=O)c2ccccc2)C(=O)O)cc1)c1ccccn1`: the Potency entry in [1] is “inactive”.
Regarding `C[C@@]12C(=O)OC(=O)[C@]1(C)[C@H]1CC[C@@H]2O1`, in [2], the outcome was inactive. Besides, the Potency result in assay [3] is “inactive”. In addition, the Potency was 3.16 µM (active) in the assay on 3D7; 2.82 µM (active) in the assay with ATS189; 2.51 µM (active) in the assay on CP185; 4.55 µM (active) with CP192; 2.87 µM (active) in the assay with CP194; 3.61 µM (active) in the assay with CP201. In addition, the Potency with CP238 is 2.51 µM (active); in the assay on CP247, 1.78 µM (active); with CP291, 3.22 µM (active); with CP335, 2.56 µM (active); in the assay on DFO2036, 3.98 µM (active); in the assay on DIV30, 5.73 µM (active). Moreover, the Potency in the assay with Dd2 was 4.47 µM (active); in the assay on GB4, 4.05 µM (active); in the assay on HB3, 3.55 µM (active); in the assay with P94_40 it was 2.51 µM (active); in the assay on TAB113 it was 3.98 µM (active).
On to `C=C1CCC2[C@](C)(CO)C(O)CC[C@]2(C)C1C/C=C1/C(=O)OCC1O` (stereo partly specified), for which the Potency entry (in assay [1]; in assay [3]; in the assay with 3D7; in the assay with ATS189; with CP185; with CP192) was “inactive” each time. The Potency entry in the assay with CP194, in the assay on CP201, in the assay with CP238, in the assay with CP291, in the assay with CP335 and in the assay on DFO2036 was “inactive” each time. Also, the Potency result in the assay with DIV30, in the assay on Dd2, with GB4, with HB3, with P94_40 and in the assay with TAB113 was “inactive” in each case. The compound was called inactive in [2]. For the same compound, the Potency in the assay with CP247 was 11.2 µM (active).
In the case of `COC[C@@H](c1ccc(C(F)(F)F)cc1)N1CCN(C2(C)CCN(C(=O)c3c(C)ncnc3C)CC2)C[C@@H]1C`, in assay [3], the Potency result is “inactive”.
Consider `CC(/C=C1\SC(=S)N(CC(=O)O)C1=O)=C\c1ccccc1`, for which the compound was classed as inactive in assay [2]. Also, in assay [3], the Potency is 6.42 µM (active). For the same compound, the Potency entry in the assay with 3D7, in the assay on ATS189, in the assay with CP185, in the assay on CP192, in the assay with CP194 and in the assay on CP201 was “inactive” throughout. Further, the Potency result in the assay on CP238, with CP247, in the assay with CP291, in the assay with CP335, in the assay on DFO2036 and in the assay on DIV30 was “inactive” throughout. Besides, the Potency result in the assay with Dd2, in the assay with GB4, with HB3, in the assay with P94_40 and in the assay with TAB113 was “inactive” throughout.
